Hit rate of the full screen: of about 330,000 compounds, about 4,400 (1.3%) were called active.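 How the source made its calls: active means growth inhibition of the mutant yeast at or above 50%; inactive means the rest.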 Many of the other results were omitted from the sample, so actives are more common in it than they were.

The nature of the experiment: growth inhibition of tim23-1 ts yeast – luminescence, uHTS, primary screen (AID 463212).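 Further: temperature-sensitive mutant grown at 25 °C; plate controls were DMSO-treated mutant yeast for no effect and medium wells lacking yeast for full effect.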 Conditions: S. cerevisiae tim23-1 growth, BacTiter-Glo luminescence, 24 h; at 20 µM; active compounds read high.
Take `CC(=O)Oc1ccc(C(C)=O)c2c1OCCO2`: the inhibition is 5.79% (inactive).

As to `Oc1ccccc1CNc1ncc(Br)cc1Br`, the inhibition is 45.5% (inactive).

For `Cc1[nH]c2ccccc2c1/C=C(/C#N)C(=O)NC(C)C`, the inhibition is 10.2% (inactive).

Take `Cc1cccc(-n2ncc(Cl)c(Cl)c2=O)c1`: the inhibition is 13.8% (inactive).

Take `Cc1ccc(NS(=O)(=O)c2ccc3c(c2)oc(=O)n3C)c(C)c1`: the inhibition is 21.8% (inactive).

As for `COc1ccc(C(=O)COC(=O)CN2C(=O)C3CC=CCC3C2=O)c(OC)c1` (centres undefined), the inhibition was 12.1% (inactive).

For `Cc1ccc(/C=N/NC(=O)CN2CCN(Cc3ccccc3)CC2)s1`, the inhibition was 0.916% (inactive).

On to `O=C(O)C#Cc1cccc2ccccc12`, for which the inhibition is 7.2% (inactive).

Take `Nc1cc(N)nc(SCC(=O)Nc2cccc(S(=O)(=O)N3CCCCC3)c2)n1`: the inhibition is -8.43% (inactive).

As for `COc1cc(/C=N/Nc2nc3ccccc3s2)ccc1O`, the inhibition was 51.9% (active).

On to `O=C(NNC(=S)NC1CCCCC1)c1ccccc1Cl`, for which the inhibition was 5.3% (inactive).

As to `CCN(C(=O)CSc1nnnn1-c1ccccc1OC)C1CCS(=O)(=O)C1` (centres undefined), the inhibition was -2.5% (inactive).

Take `Clc1ccc(C2CC(c3cccs3)n3ncnc3N2)cc1Cl` (centres undefined): the inhibition was 50.5% (active).

Turning to `N#C/C(=C\c1ccccc1C(F)(F)F)C(=O)Nc1ccccc1F`, the inhibition was 71.2% (active).

For `COc1cc(NS(=O)(=O)c2ccc(NC(=O)c3ccc(S(=O)(=O)N4CCCCC4)cc3)cc2)ncn1`, the inhibition is 3.91% (inactive).

In the case of `O=C(Nc1ccc2oc(-c3ccccc3F)nc2c1)c1ccco1`, the inhibition was 57.8% (active).

For the compound `O=C(O)Cn1c(Cc2ccccc2)nc2ccccc21`, the inhibition is -1.32% (inactive).

On to `CC1CCCC(C)N1C(=O)CN1CCN(c2nc(-c3ccc(F)cc3)cs2)CC1` (centres undefined), for which the inhibition was 52.8% (active).

Regarding `CC1CN(C(=O)c2ccc([N+](=O)[O-])s2)CC(C)O1` (centres undefined), the inhibition is 13.9% (inactive).

For the compound `O=C(N[C@@H]1C/C=C\C[C@@H](CC(=O)N(CCO)Cc2ccccc2)C(=O)N[C@H](Cc2ccccc2)COC1=O)OCC1c2ccccc2-c2ccccc21`, the inhibition is 22.7% (inactive).

Turning to `CCN(CC)C(=O)CSc1nc2ccccc2n1CC(=O)N1CCN(c2ccccc2OC)CC1`, the inhibition is 12.6% (inactive).

On to `CCn1c2ccccc2c2cc(NC(=S)N3CCOCC3)ccc21`, for which the inhibition is 51.8% (active).

On to `CC1=C(C(N)=O)C(c2ccc3c(c2)OCO3)n2nc(-c3cccc(C)c3)nc2N1` (centres undefined), for which the inhibition was 18.1% (inactive).

`CC(OC(=O)CCCc1c[nH]c2ccccc12)C(=O)Nc1ccc(S(N)(=O)=O)cc1` (centres undefined): the inhibition was 11.1% (inactive).

On to `Cc1cccc(N(C)C(=O)c2cc(S(=O)(=O)N3CCCCC3)c[nH]2)c1`, for which the inhibition was 23.4% (inactive).

For `CCCCn1c(O)c(N=NC(=O)Cn2c(C(F)(F)F)nc3ccccc32)c2ccccc21`, the inhibition was -27.6% (inactive).

With `Cc1ccc(C(C[N+](=O)[O-])c2c(C)cc3ccccn23)cc1` (centres undefined), the inhibition is 48.5% (inactive).

Regarding `CCOC(=O)C1CCCN(S(=O)(=O)c2ccc(-n3cnnn3)c(C)c2)C1` (centres undefined), the inhibition is 2.62% (inactive).

`CC(C)(C)OC(=O)NCCCC1=CC2=CC(=O)C(C)(OC(=O)c3ccco3)C(=O)C2=CO1` (centres undefined): the inhibition was 13.3% (inactive).

For `O=C1OCCN1C(=O)[C@H]1[C@H](c2ccc(F)cc2)C(c2ccccc2)=NN1c1ccc(Br)cc1`, the inhibition was 41.6% (inactive).

`O=C(CCCN1C(=O)CCC1=O)Nc1ccc(Cl)c(C(F)(F)F)c1`: the inhibition is -4.71% (inactive).

Regarding `C/C(=N\NC(=S)NCc1ccccc1)C1CCCCC1`, the inhibition was 22.7% (inactive).

`CN1C(=O)/C(=N/OC(=O)c2ccccc2Br)c2ccccc21`: the inhibition is 56.2% (active).

In the case of `Cc1cc(N)n2nc(-c3ccc(C(C)(C)C)cc3)cc2n1`, the inhibition is 72.3% (active).

For the compound `Cc1csc(NC(=S)Nc2cccc(Cl)c2)n1`, the inhibition was 48.7% (inactive).

On to `Cc1cc(C)nc(S/C=C/C(=O)c2ccccc2)n1`, for which the inhibition was 83.3% (active).

In the case of `O=C1CC(Sc2ncn[nH]2)C(=O)N1c1ccccc1` (centres undefined), the inhibition was 51% (active).

For `Cc1nn(CC(=O)NCc2ccccn2)c(C)c1[N+](=O)[O-]`, the inhibition is 24.7% (inactive).

Consider `NS(=O)(=O)c1ccc(CCNC(=O)CNC(=O)Cc2ccccc2)cc1`, for which the inhibition was 7.58% (inactive).

As to `COc1cccc(Oc2ccc(N)cc2)c1`, the inhibition is 8.39% (inactive).

As for `CSc1ccccc1OCc1cc(C(=O)N2C[C@H]3CC[C@H]2C3)no1`, the inhibition is 18.7% (inactive).

Take `O=C(c1[nH]ncc1-c1ccc(Cl)cc1)C1CO1` (centres undefined): the inhibition was 43.9% (inactive).

As to `O=C(NCC(O)c1ccc([N+](=O)[O-])cc1)C1CCCCC1` (centres undefined), the inhibition was -0.943% (inactive).

As for `Cc1ccc(Cn2nnc3c(=O)[nH]c(C4CCN(S(=O)(=O)/C=C/c5ccccc5)CC4)nc32)cc1`, the inhibition was 17.8% (inactive).

Take `COc1cc(NC(=O)c2ccc3c(c2)OCO3)ccc1NC(=O)c1cccs1`: the inhibition is -5.22% (inactive).

On to `COc1cc([N+](=O)[O-])ccc1NC(=O)COC(=O)CCOc1ccc(C)cc1`, for which the inhibition is 73.7% (active).

As to `CC1CCCCC12NC(=O)N(CC(=O)N1CCN(c3ccccc3)CC1)C2=O` (centres undefined), the inhibition was 17.7% (inactive).

For the compound `Cc1cc(C(=O)COc2ccccc2Cl)c(C)n1C1CC1`, the inhibition was 38.7% (inactive).

For `Cc1ccc(NC(=O)c2nc[nH]c2C(=O)N2CCCCC2)c(C(=O)c2ccccc2)c1`, the inhibition is 6.29% (inactive).

`COc1ccc(Oc2coc3cc(OC(=O)c4cncc(Br)c4)ccc3c2=O)cc1`: the inhibition is -12.3% (inactive).

Take `Cc1cccc(N(C)C(=O)c2cc3c(=O)[nH]c4ccc(C)cc4c3s2)c1`: the inhibition is 6.52% (inactive).

With `O=C(N/N=C/c1cc2c(cc1Br)OCO2)C1COc2ccccc2O1` (centres undefined), the inhibition is 22.2% (inactive).

As to `COc1cc(SC)ccc1C(=O)Nc1nc(C)cs1`, the inhibition was 51.1% (active).

For `CCc1ccc(NC(=O)NC(C)c2ccc3c(c2)OCO3)cc1` (centres undefined), the inhibition was 22.5% (inactive).

Regarding `Cc1ccc(-c2cccc([C@H]3[C@@H]4C=CC[C@@H](C)[C@@H]4C(=O)N3Cc3ccccc3)c2)cc1`, the inhibition was 36.6% (inactive).

In the case of `COc1ccc(Nc2nc(N)nc(CSC(=S)N3CCC(C)CC3)n2)cc1`, the inhibition was 50% (inactive).

For the compound `O=C(Nc1nc(-c2ccco2)c(-c2ccco2)s1)c1ccco1`, the inhibition is 69.5% (active).

As for `COC(=O)c1c(NC(=O)CSc2nncs2)sc2c1CCCCC2`, the inhibition was 52.6% (active).

Take `CC(=O)C[C@@H](O)CC(=O)[C@H]1OC(=O)CCCCCCc2ccccc21`: the inhibition was 12.8% (inactive).

In the case of `COC(=O)c1sccc1NC(=S)Nc1ccc(C)cc1`, the inhibition is 22.6% (inactive).

Turning to `CC(C)S(=O)(=O)c1csc(NC(=O)Nc2ccc(Cl)cc2)c1Cl`, the inhibition was 22.2% (inactive).

Turning to `CSC(=S)N/N=C/c1c[nH]c2ccccc12`, the inhibition is 63.2% (active).

For the compound `Cc1ccc(S(=O)(=O)N2CCC(C(=O)OCC(=O)N3CC(=O)Nc4ccccc43)CC2)cc1`, the inhibition was 14.9% (inactive).

Take `COc1ccccc1CN1CC(C(=O)NCCc2cn[nH]c2)CCC1=O` (centres undefined): the inhibition is 11.8% (inactive).

Consider `COC(=O)c1ccc(CNC(=O)c2ccc(S(=O)(=O)N3CCCCCC3)cc2)cc1`, for which the inhibition is 15.9% (inactive).

Turning to `COc1ccc2sc(-c3ccccc3OC)c(-c3ccc(OCCN4CCCC4)cc3)c2c1`, the inhibition is -0.331% (inactive).

Turning to `O=C(Nc1cccc(F)c1)NC1CCCc2ccccc21` (centres undefined), the inhibition was 19.8% (inactive).

Consider `O=C(COc1ccc(F)cc1Br)NCC1COc2ccccc2O1` (centres undefined), for which the inhibition is 25% (inactive).

In the case of `N#Cc1ccc(N2Cc3ccccc3/C2=N/C(=O)Nc2ccc(Cl)cc2)cc1`, the inhibition is 28.7% (inactive).

On to `CCn1c(=O)c(C(=O)NCc2ccc3c(c2)OCO3)c(O)c2ccccc21`, for which the inhibition was 28.6% (inactive).

For `Cc1ccc2cc3cc(C(=O)N4CCCCCC4)oc3nc2c1`, the inhibition is 53.8% (active).

For `Cc1cccc(Nc2nc(-c3ccccc3)cs2)n1`, the inhibition is 55.1% (active).

Consider `COc1ccc(C(=O)O)cc1S(=O)(=O)NCc1cccnc1`, for which the inhibition was -0.937% (inactive).

Regarding `CCCc1cc(C(=O)Nc2ccc(Cl)cn2)cs1`, the inhibition is 33% (inactive).

For `NC(=O)c1ccsc1NC(=O)c1ccco1`, the inhibition is 6.25% (inactive).

In the case of `Cc1ccc(C(C(=O)NCC2CCCO2)N(C(=O)c2snc(C(N)=O)c2N)c2ccc(C(C)C)cc2)o1` (centres undefined), the inhibition is 32.2% (inactive).

For the compound `COC(=O)c1ccc(-c2c(-c3ccccc3)ncc3cc(OC)c(OC)cc23)cc1`, the inhibition is 18.9% (inactive).

Regarding `Cc1ccc2c(N)c(C(=O)c3ccccc3)sc2n1`, the inhibition was 48.6% (inactive).

On to `COC(=O)c1cc(OCC(=O)NC2CCCc3ccccc32)cc(C(=O)OC)c1` (centres undefined), for which the inhibition was 16.8% (inactive).

As for `Cc1noc(C)c1-c1ccc2ncnc(NC(C)c3ccco3)c2c1` (centres undefined), the inhibition was 5.06% (inactive).

On to `CNS(=O)(=O)c1cnccc1N1CCN(c2cccc(C)c2)CC1`, for which the inhibition was 0.287% (inactive).

For the compound `CC(=O)N1CCOc2ccc(S(=O)(=O)N3CCN(c4cccc(C(F)(F)F)c4)CC3)cc21`, the inhibition is 36.1% (inactive).

As for `COc1cnc(-c2ccccn2)nc1Oc1ccc(C(C)(C)C)cc1`, the inhibition is 41.2% (inactive).

In the case of `O=C(Cc1ccccc1)N1N=C(c2ccncc2)CC1(O)C(F)(F)F` (centres undefined), the inhibition is 9.71% (inactive).

As for `COc1ccc(Cl)cc1NC(=O)CN(C)C(=O)c1cc(-c2cccs2)nn1-c1ccccc1`, the inhibition is 25.9% (inactive).

Regarding `COc1cc(OC)cc(-c2cc3nc(C4CCN(C(=O)OC(C)(C)C)CC4)cc(=O)n3[nH]2)c1`, the inhibition was 7.61% (inactive).

For the compound `Cc1nnc(NC(=O)CSc2nc(C3CCCCC3)nc3ccccc23)s1`, the inhibition is -0.646% (inactive).

As to `O=C(NC1CC2CCCC(C1)N2C(=O)N1CCCCC1)C1CCCCC1` (centres undefined), the inhibition was 19.4% (inactive).

Take `Cc1ccc(-n2ncc(C(=O)NC3CC3)c2C2CCN(C(=O)OC(C)(C)C)CC2)c(C)c1`: the inhibition is 13.5% (inactive).

As to `Cc1ccc(Cl)c(OCC(=O)N2CCc3ccccc3C2)c1`, the inhibition was 35.1% (inactive).

`Cc1ccc(C(=O)Nc2ccc(NC(=O)c3cccs3)cc2)c(C)c1`: the inhibition is 11.9% (inactive).

For the compound `CC1=NOC(=O)/C1=C\c1ccccc1`, the inhibition was 16.8% (inactive).

With `CCOC(=O)c1c(NC(=O)c2ccc(S(=O)(=O)N(C)CC3CCCO3)cc2)sc2c1CC(C)(C)NC2(C)C` (centres undefined), the inhibition was 24% (inactive).

As for `COc1cc(C(=O)NCC(c2ccco2)N2CCCC2)ccc1OCc1ccccc1` (centres undefined), the inhibition was 2.02% (inactive).

(Values after PubChem BioAssay AID463212 (Sanford-Burnham Center for Chemical Genomics, 2010).)
